Test results: PMC7862700, “An all-to-all approach to the identification of sequence-specific readers for epigenetic DNA modifications on cytosine”

Assays:
Assay in all cases: DAPPL (digital affinity profiling via proximity ligation, sequencing); 10 mM Tris-HCl pH 7.5, 50 mM NaCl, 1 mM DTT, 4% glycerol, room temperature, 30 min; GST-TFs on glutathione beads, 16-mer random dsDNA library, 0.1% formaldehyde crosslink after washing; high values mean tight binding
Details in all cases: protein: recombinant; tags: N-terminal GST; dsDNA, one strand shown
[1] = target: T1, FLI1 (Homo sapiens, UniProt Q01543 1-452)
T1 sequence: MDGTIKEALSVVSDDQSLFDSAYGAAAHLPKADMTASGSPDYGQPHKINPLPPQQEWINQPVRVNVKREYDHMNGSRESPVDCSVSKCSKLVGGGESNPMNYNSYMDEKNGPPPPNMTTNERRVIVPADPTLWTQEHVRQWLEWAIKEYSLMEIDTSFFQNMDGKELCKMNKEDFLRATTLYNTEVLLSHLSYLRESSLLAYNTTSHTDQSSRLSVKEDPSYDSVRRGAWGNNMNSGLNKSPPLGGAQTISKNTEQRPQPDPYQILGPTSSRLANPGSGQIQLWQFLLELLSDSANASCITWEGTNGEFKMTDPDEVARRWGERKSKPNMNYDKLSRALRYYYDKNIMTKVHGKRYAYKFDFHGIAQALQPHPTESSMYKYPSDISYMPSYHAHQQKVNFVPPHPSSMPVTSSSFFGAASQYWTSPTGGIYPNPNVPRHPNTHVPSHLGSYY
Outline: (§1)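 Human transcription factors fused to GST were expressed in yeast, captured on glutathione beads, given DNA barcodes and pooled with a GST-only negative control. Pools were incubated with 200 nmole of a 16-mer random double-stranded DNA library in Tris/NaCl/DTT/glycerol buffer at room temperature for 30 min. They were then washed, crosslinked with 0.1% formaldehyde, proximity-ligated (BsaI/T4 ligase, 1 h, 37 °C), PCR-amplified and sequenced on an Illumina NextSeq500. Binding signal is each 6-mer's read frequency for a factor divided by its frequency for the GST control.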

[2] = target: T2, ELK1 (Homo sapiens, UniProt P19419 1-428)
T2 sequence: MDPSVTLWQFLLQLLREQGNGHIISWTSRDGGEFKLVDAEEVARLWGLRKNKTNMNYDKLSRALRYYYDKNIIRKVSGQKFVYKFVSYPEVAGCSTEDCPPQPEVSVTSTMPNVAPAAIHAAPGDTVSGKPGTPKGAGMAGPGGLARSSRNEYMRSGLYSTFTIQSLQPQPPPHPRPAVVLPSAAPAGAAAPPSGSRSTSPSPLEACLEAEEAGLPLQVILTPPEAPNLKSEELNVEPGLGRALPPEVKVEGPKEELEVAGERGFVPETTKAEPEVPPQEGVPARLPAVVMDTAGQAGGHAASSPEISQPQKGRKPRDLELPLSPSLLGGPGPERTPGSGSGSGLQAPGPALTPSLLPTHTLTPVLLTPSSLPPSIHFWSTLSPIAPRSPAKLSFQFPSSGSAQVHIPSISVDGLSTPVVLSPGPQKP
Outline: as §1

[3] = target: T3, GABPA (Homo sapiens, UniProt Q06546 1-454)
T3 sequence: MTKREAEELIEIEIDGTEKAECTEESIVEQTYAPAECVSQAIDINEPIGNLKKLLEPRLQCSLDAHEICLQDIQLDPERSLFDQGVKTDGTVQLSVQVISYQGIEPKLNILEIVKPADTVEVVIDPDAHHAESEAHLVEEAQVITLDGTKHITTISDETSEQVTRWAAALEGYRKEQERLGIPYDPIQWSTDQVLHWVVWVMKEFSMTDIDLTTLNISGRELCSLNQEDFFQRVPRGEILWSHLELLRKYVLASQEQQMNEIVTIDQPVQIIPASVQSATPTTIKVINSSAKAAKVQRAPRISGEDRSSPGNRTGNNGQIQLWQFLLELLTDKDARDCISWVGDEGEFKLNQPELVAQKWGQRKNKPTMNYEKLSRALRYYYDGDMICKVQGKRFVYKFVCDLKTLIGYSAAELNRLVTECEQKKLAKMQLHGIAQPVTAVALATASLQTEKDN
Outline: as §1

[4] = target: T4, ERG (Homo sapiens, UniProt P11308 1-479)
T4 sequence: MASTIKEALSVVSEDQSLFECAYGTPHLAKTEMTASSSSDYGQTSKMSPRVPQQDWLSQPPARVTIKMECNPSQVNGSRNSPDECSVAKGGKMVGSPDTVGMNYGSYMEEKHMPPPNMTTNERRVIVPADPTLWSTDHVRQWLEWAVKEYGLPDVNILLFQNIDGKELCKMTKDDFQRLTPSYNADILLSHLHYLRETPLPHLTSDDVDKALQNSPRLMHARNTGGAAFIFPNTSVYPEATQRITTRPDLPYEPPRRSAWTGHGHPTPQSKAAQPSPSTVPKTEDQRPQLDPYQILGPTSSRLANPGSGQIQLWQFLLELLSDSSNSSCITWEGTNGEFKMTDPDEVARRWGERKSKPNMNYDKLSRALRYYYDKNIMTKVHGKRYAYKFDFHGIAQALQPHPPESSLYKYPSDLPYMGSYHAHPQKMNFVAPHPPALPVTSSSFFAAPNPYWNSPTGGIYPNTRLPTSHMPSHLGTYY
Outline: as §1

[5] = target: ELF1 (Homo sapiens, UniProt P32519 1-619)
Chain of ELF1 (P32519 whole entry): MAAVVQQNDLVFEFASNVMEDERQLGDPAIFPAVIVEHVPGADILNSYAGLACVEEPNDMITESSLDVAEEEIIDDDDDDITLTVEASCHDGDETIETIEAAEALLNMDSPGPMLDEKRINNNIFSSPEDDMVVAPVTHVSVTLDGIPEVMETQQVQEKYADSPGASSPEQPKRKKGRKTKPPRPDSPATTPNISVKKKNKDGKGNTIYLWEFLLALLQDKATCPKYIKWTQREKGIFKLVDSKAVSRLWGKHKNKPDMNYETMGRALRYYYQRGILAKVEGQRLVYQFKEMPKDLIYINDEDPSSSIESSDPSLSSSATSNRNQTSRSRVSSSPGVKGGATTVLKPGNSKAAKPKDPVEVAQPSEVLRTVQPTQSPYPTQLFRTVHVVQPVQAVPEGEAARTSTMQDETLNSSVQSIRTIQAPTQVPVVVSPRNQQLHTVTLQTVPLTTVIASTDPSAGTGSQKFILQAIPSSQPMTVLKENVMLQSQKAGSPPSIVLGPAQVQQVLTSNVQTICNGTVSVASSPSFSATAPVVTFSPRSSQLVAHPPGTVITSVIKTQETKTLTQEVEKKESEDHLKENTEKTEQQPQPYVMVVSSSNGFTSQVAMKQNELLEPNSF
Outline: as §1

[6] = target: T5, EHF (Homo sapiens, UniProt Q9NZC4 1-300)
T5 sequence: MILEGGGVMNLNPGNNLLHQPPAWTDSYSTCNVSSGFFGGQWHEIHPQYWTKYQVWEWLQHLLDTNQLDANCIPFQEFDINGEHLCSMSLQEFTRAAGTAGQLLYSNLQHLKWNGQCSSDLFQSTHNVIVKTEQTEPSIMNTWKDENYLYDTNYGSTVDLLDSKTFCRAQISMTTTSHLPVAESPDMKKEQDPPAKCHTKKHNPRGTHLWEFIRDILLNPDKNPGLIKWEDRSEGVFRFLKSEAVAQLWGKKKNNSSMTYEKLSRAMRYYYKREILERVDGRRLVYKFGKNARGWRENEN
Outline: as §1

[7] = target: SPI1 (Homo sapiens, UniProt P17947 1-270)
Outline: as §1

[8] = target: SPIB (Homo sapiens, UniProt Q01892 1-262)
Chain of SPIB (Q01892 whole entry): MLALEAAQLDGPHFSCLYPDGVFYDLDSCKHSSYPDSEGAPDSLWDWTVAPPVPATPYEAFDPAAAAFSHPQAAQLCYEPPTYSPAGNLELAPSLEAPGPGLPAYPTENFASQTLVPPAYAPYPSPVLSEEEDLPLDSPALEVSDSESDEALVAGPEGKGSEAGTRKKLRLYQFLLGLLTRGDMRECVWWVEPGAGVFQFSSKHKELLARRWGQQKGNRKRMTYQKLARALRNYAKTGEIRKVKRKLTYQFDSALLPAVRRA
Outline: as §1

[9] = target: T6, ELK3 (Homo sapiens, UniProt P41970 1-407)
T6 sequence: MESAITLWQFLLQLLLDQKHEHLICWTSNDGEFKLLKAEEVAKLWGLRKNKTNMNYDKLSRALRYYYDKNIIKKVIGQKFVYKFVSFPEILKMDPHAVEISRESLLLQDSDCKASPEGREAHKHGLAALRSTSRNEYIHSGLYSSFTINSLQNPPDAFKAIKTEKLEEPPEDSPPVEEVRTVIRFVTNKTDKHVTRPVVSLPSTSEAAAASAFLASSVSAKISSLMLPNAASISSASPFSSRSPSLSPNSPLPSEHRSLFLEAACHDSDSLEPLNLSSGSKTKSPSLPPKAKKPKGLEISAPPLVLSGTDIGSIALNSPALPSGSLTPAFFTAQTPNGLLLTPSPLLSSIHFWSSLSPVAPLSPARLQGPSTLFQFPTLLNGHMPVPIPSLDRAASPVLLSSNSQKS
Outline: as §1

Sequence	binding signal [1]	binding signal [2]	binding signal [3]	binding signal [4]	binding signal [5]	binding signal [6]	binding signal [7]	binding signal [8]	binding signal [9]
GTTCAC	1.23 fold enrichment (6-mer frequency, TF over GST control)	1.23 fold enrichment (6-mer frequency, TF over GST control)	1.32 fold enrichment (6-mer frequency, TF over GST control)	1.21 fold enrichment (6-mer frequency, TF over GST control)	1.16 fold enrichment (6-mer frequency, TF over GST control)	1.13 fold enrichment (6-mer frequency, TF over GST control)	1.18 fold enrichment (6-mer frequency, TF over GST control)	1.19 fold enrichment (6-mer frequency, TF over GST control)	1.18 fold enrichment (6-mer frequency, TF over GST control)
GCGTCC	1.26 fold enrichment (6-mer frequency, TF over GST control)	1.27 fold enrichment (6-mer frequency, TF over GST control)	1.27 fold enrichment (6-mer frequency, TF over GST control)	1.28 fold enrichment (6-mer frequency, TF over GST control)	1.26 fold enrichment (6-mer frequency, TF over GST control)	1.22 fold enrichment (6-mer frequency, TF over GST control)	1.23 fold enrichment (6-mer frequency, TF over GST control)	1.3 fold enrichment (6-mer frequency, TF over GST control)	1.29 fold enrichment (6-mer frequency, TF over GST control)
CACCAC	1.15 fold enrichment (6-mer frequency, TF over GST control)	1.2 fold enrichment (6-mer frequency, TF over GST control)	1.23 fold enrichment (6-mer frequency, TF over GST control)	1.18 fold enrichment (6-mer frequency, TF over GST control)	1.18 fold enrichment (6-mer frequency, TF over GST control)	1.11 fold enrichment (6-mer frequency, TF over GST control)	1.18 fold enrichment (6-mer frequency, TF over GST control)	1.14 fold enrichment (6-mer frequency, TF over GST control)	1.06 fold enrichment (6-mer frequency, TF over GST control)
CCTCGT	1.16 fold enrichment (6-mer frequency, TF over GST control)	1.1 fold enrichment (6-mer frequency, TF over GST control)	1.39 fold enrichment (6-mer frequency, TF over GST control)	1.24 fold enrichment (6-mer frequency, TF over GST control)	1.3 fold enrichment (6-mer frequency, TF over GST control)	1.18 fold enrichment (6-mer frequency, TF over GST control)	1.31 fold enrichment (6-mer frequency, TF over GST control)	1.13 fold enrichment (6-mer frequency, TF over GST control)	1.37 fold enrichment (6-mer frequency, TF over GST control)
